PubChem BioAssay (NCI)
This is part of a sample that, as a whole, favours compounds with a hit. Of some 83,000 tested, about 20% had one in any assay.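 Growth was measured after 48 h exposure to one concentration of compound in 96-well plates. Values under 10 count as active.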 A number with no mark means an inactive call. Active and inactive are the calls of the source.

These molecules were tested on EKVX NSCLC (assay: NCI-60 one-dose screen, 48 h (100 = growth as untreated, 0 = no growth, -100 = all killed)). Conditions: 10 µM unless noted.
Description: Growth inhibition of the EKVX human Non-Small Cell Lung tumor cell line is measured as a screen for anti-cancer activity. Cells are grown in 96 well plates and exposed to the test compound for 48 hours. Compounds are tested at a single concentration, which is 10^-5 M for most compounds. The reported endpoint is percent growth (GI% or GIPRCNT), where numbers from 0 - 100% represent growth inhibition, and numbers from -100% - 0 represent cell death. For example, a value of 40 represents 60% growth inhibition. A value of 0 means no net growth occurred over the course of the experiment. A value of -40 indicates 40% of cells at the beginning of the experiment died by the end of the experiment. A value of -100 means all cells are dead at the end of the experiment.
NCI-60 Human Tumor Cell Lines Screen was performed using the standard one-dose NCI protocol, which is described in more detail at https://dtp.cancer.gov/discovery_development/nci-60/default.htm.
Compounds with GIPRCNT values below 10 were considered active. Activity score was based on GIPRCNT using the following formula: […]
Score is 0 for GIPRCNT values of 100 or above, 50 for GIPRCNT values of 0, and 100 for GIPRCNT values of -100.
`O=S(=O)(NCCCNc1nccc(-c2[nH]c(-c3ccccc3)nc2-c2ccc(Cl)c(O)c2)n1)c1cccc(F)c1` showed a growth of 65.2%. `Cc1ccc(NC(=S)NNC(=S)Nc2ccc(C)cc2)cc1` showed a growth of 94.5%. `COC(=O)/C=C/c1c(C2(C)NC(=O)c3ccccc3N2)c(=O)oc2ccc(Cl)cc12` (stereo not given) was tested, and the growth was 88.3%. Work on `COc1cccc(/C=C(/C)c2ccc3cccc(OC)c3[o+]2)c1O` yielded a growth of 89.6%. Work on `O=C(CN1CCN(c2cc(=O)[nH]c3ccc(F)cc23)CC1)Nc1ccc(Cl)cc1` yielded a growth of 69.9%. With `COc1ccccc1NCc1cccn1Cc1ccc(F)cc1` the growth was 98%. For `Cc1ccc(CSc2nc(-c3ccc(Cl)cc3)c(C#N)c(N3CCNCC3)n2)cc1`, the growth was 82.2%. Molecule `COc1cc(-c2nn(C(C)(C)C)cc2-c2ccnc(NCCCNS(=O)(=O)c3ccccc3)n2)ccc1Cl` has a growth of 36.5%. Work on `CCNC(=O)Oc1ccc(/C(=C(/C)c2ccccc2)c2ccc(OCCN3CCCCCC3)cc2)cc1` yielded a growth of 52.4%. Work on `O=C(NNc1nc2cc(F)c(F)cc2n2c(CN3CC4CNCC4C3)ccc12)c1ncccn1` (stereo not given) yielded a growth of 20%. `CCOc1ccc(NC2=C(Cl)C(=O)c3nc(C)ccc3C2=O)cc1` was tested, and the growth was -97.5% (active). Molecule `CNC(=O)c1cc(Oc2ccc3nc(NC(=O)c4cccc(OC(F)(F)F)c4)sc3c2)ccn1` has a growth of 79.6%. Molecule `O=S(=O)(NC1c2ccccc2C[C@H]1O)c1ccc(Cl)cc1Cl` (stereo not given in full) has a growth of 98.8%. With `O=C(CCn1c[n+](CC(=O)c2ccc(F)cc2)c2ccccc21)Nc1cccc2cccnc12` the growth was 89.5%. Molecule `CCCCCc1ccc(S(=O)(=O)Nc2cc(-c3csc(NC(=O)CN4CCN(CCO)CC4)n3)ccc2OC)cc1` has a growth of 73.6%. `COc1ccccc1-n1cc(C#N)c(N)c1C(=O)c1ccc(Br)cc1` gave a growth of 85.4%. With `O=C(CN1CCN(c2cc(=O)n(-c3ccccc3)c3ccccc23)CC1)Nc1ccc(F)cc1` the growth was 48.7%. `O=C(CN1CCN(c2cc(=O)n(-c3ccccc3)c3ccccc23)CC1)Nc1nc(-c2ccc(Cl)cc2)cs1` showed a growth of 42.7%. With `CS(=O)(=O)c1ccc(-c2nn(-c3ccccc3)cc2/C=N/NC(=O)c2nc(N)n[nH]2)cc1` the growth was 90.3%. `O=C(CSc1nnc(-c2ccc(Cl)cc2)n1-c1ccccc1)Nc1ccc(Br)cc1` was tested, and the growth was 24.9%. For `CN1CCN(Cc2ccc(NC(=O)c3cncc(C#Cc4cnc5ccc(OCC(C)(C)O)nn45)c3)cc2C(F)(F)F)CC1`, the growth was -31.2% (active). `Cc1ccc(NC(=O)c2ccc(CN3CCN(C)CC3)cc2)cc1Oc1ccc(-c2[nH]nc3ncnc(N)c23)cc1` showed a growth of 107%. Work on `COc1cc2oc(-c3cccc(C(=O)N[C@@H](CC(C)C)C(=O)OC(C)(C)C)c3)cc(=O)c2c(OC)c1OC` yielded a growth of 89.7%. `COC(=O)C(Cc1ccccc1)Nc1nc(NC(Cc2ccccc2)C(=O)OC)nc(N2CCOCC2)n1` (stereo not given) was tested, and the growth was 105%. With `Nn1c(N/N=C/c2nc3ccccc3s2)n[nH]c1=S` the growth was 64.9%. `C=C(C=O)[C@@H]1CC[C@]2(C)[C@H](C(=O)C=C3[C@H]4C[C@](C)(C(=O)OC)CC[C@]4(C)CC[C@]32C)[C@@]1(C)CCC#N` was tested, and the growth was 47.7%. In the case of `Cc1ccc2sc3c(c2c1)OC(N)=C(C#N)C3c1cccc(F)c1` (stereo not given), the growth is reported as 44.6%. For `COc1ccc(CCOc2cc3c(cc2OC)CCN(C(=O)NCc2cocn2)C3c2ccc(C)cc2C)cc1` (stereo not given), the growth was 39.7%. Molecule `COc1ccc(NC(=O)CSc2nnc(-c3ccc4nc(-c5ccc(OC)c(OC)c5)[nH]c4c3)o2)cc1OC` has a growth of 107%. Work on `COc1cc(Cn2cc3c(c2)-c2onc(CN4CCOCC4)c2CC3)cc(OC)c1OC` yielded a growth of 83%. `O=C(Nc1ccc(N=Cc2c(O)[nH]c3ccccc23)cc1)Nc1nccs1` showed a growth of 34.6%. Molecule `COc1ccc(/C=N/NC(=O)c2cn(C3CC3)c3c(OC)c(N4CC5CCCNC5C4)c(F)cc3c2=O)cc1` (stereo not given) has a growth of 102%. In the case of `Nc1ncc(-c2ccc3ncnc(N4CCc5cc(F)c(F)cc54)c3c2)cn1`, the growth is reported as 18.7%. Molecule `COc1cc(/C=N/NC(=O)c2cn(C3CC3)c3c(OC)c(N4CC5CCCNC5C4)c(F)cc3c2=O)ccc1O` (stereo not given) has a growth of 24.9%. With `NC(N)=Nc1ccc(Oc2cccc(Nc3ccc(Cl)c(C(F)(F)F)c3)c2)cn1` the growth was -58.5% (active). Work on `Nc1nc(Nc2ccccc2SSc2ccccc2Nc2nc(N)nc(-c3ccc4ccccc4c3)n2)nc(-c2ccc3ccccc3c2)n1` yielded a growth of 44.7%. `O=S(=O)(NCCCNc1nccc(-c2[nH]c(-c3ccccc3)nc2-c2ccc(Cl)c(O)c2)n1)c1cccc2ccccc12` showed a growth of 46.2%. For `CC1=CC(=O)C2=C(C)CC(OC(=O)CCc3ccccc3)[C@@H]3[C@H](OC(=O)[C@@H]3C)[C@@H]12` (stereo not given in full), the growth was 102%. For `C[C@@H](Nc1c(C#N)cnc2ccc(-c3cnc(Cl)c(NS(C)(=O)=O)c3)cc12)c1ccccc1`, the growth was -9.44% (active). For `CCCCCc1ccc(S(=O)(=O)Nc2cc(-c3csc(NC(=O)CN4CCN(C)CC4)n3)ccc2OC)cc1`, the growth was 63.4%.
